These results are taken from PubChem BioAssay AID1508600 (Functional Genomics Laboratory (NCATS/FGL), 2020).

Out of some 53,000 sequences screened, about 3,700 (7%) were called active.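 Rule for the calls: active = gene knockdowns whose robust z-score for IL-1 alpha signal is at least 2 or at most -2, so actives lie on both sides; inactive = the rest.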 The sample as a whole holds a higher share of actives than the screen did.

This test in a line: Components of the Cytosolic LPS Sensing Pathway: Gene Identification via Genome-wide siRNA Screen.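 Note: robust z of the log signal after scaling to non-targeting control siRNA wells of the plate.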 The settings on record: RAW264.7 macrophages, IL-1a HTRF, actives lie on both sides, screened at 100 nM (by protocol), cells primed 5 h with Pam3CSK4 first. The procedure, abridged: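 Read-out: IL-1a HTRF on supernatant, divided by plate negative-control median ×100, log-transformed and converted to robust z-score. Cells were RAW264.7 given 100 nM siRNA, Pam3CSK4-primed 5 hours, then LipidA-transfected 24 hour.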
Take CGAUUCUUUAGGAACUUUGTT against Pak7: the z-score is -0.0771 (inactive).

CCCAUGAACCUUAUUUGAATT against Ino80c: the z-score is -0.268 (inactive).

For the sequence GCUUACUGUCCCUUAAGUUTT against Msantd1, the z-score was 2.45 (active).

Take CCUUGUUGCUCUGUCGAUCTT against Grina: the z-score is 0.0669 (inactive).

Take CCGCGUCUGUAUUUGAUAUTT against Sccpdh: the z-score is 1.68 (inactive).

With GCUACAACAAGACAAAGUCTT against Tada1, the z-score is 1.84 (inactive).

As for GGUGGCCGUGAAGAAGAUCTT against Mapk4, the z-score is -0.902 (inactive).

For GGGCUGUGGAAACAAUUUATT against Zpld1, the z-score was 2.32 (active).

In the case of GGGCCACAGGAUCUCACUUTT against 1700009J07Rik, the z-score was -1.88 (inactive).

Regarding GGCGUAGGGCCAUAUCAUUTT against Olfr109, the z-score is -0.117 (inactive).

On to GGUUUUCAAAUGUCUAUCATT against Pithd1, for which the z-score was 2.37 (active).

“CCAUUAAUUACGUGUUUGUTT against Dixdc1”: the z-score is -0.104 (inactive).

Consider CCUCGUUACAUCCUCCCUGTT against Pold1, for which the z-score is -0.142 (inactive).

Regarding GUGAGAAGUUGUGUAGAGCTT against Fmc1, the z-score is 1.84 (inactive).

Consider CCCACCUAGGUUCAUCCCATT against Fat1, for which the z-score was -1.4 (inactive).

With GGUGAUGAUGAUGGGCAACTT against Cdkn2a, the z-score was 2.02 (active).

With GGAUUUGGAUUUGGAUUUUTT against Tsc22d3, the z-score is 0.387 (inactive).

On to GGCAACAAAAAAAUCCCAATT against Cd160, for which the z-score was -0.647 (inactive).

Take GGCCUCAGCUCACAACAAATT against Sf3b4: the z-score is -1.71 (inactive).

Turning to GGAUUUUGUUGACAAUGAUTT against Ncaph, the z-score was -0.0936 (inactive).

With GGGAAAGUCGAGCUUUUUCTT against Ifi44l, the z-score was 0.0658 (inactive).

CCCACCUUCCGACUUGAAUTT against Col12a1: the z-score was -1.12 (inactive).

Regarding GGAGGGAAUGAAAAGUCAATT against Stard7, the z-score was 2.09 (active).

As to GGUAGACACCUUGUUCUUATT against Nap1l3, the z-score was 1.03 (inactive).

As for “GCAUAUAAUGUCUAACUCGTT against Eml4”, the z-score is -0.0328 (inactive).

In the case of GGUUCCUAAGGAUGAACUUTT against Akr1c14, the z-score is -0.186 (inactive).

Turning to GGUACGAGUGAUCGUACUUTT against 5330438I03Rik, the z-score is 0.54 (inactive).

Take GGGAGAUGCAACCUCUCUUTT against Dennd5b: the z-score is 2.91 (active).

In the case of GGAUAUUCAGCACUGGGAATT against Rrm2, the z-score was -0.525 (inactive).

For GGUUUUCCAUCUCCUCCAGTT against Klrc1, the z-score is 0.789 (inactive).

On to CCAAUCCAAUGAAUGUUUCTT against A330070K13Rik, for which the z-score is -1.75 (inactive).

As to GGGCUCACAUUGUACACACTT against Nckap5, the z-score was 0.525 (inactive).

In the case of “GGAGAUCGAAAAGAAUUUCTT against Mx2”, the z-score is 1.17 (inactive).

On to CCAACCUAUAAGUUAAUGATT against Mrps22, for which the z-score is -0.735 (inactive).

With UCAUAGCAGAGAUUAGAAUTT against Hsfy2, the z-score is -0.951 (inactive).

Turning to GCAGCAGACACUCUGUACATT against Pcbp4, the z-score is -0.0747 (inactive).

On to GGAGCAGUCUCCUUUUUGUTT against Pcnp, for which the z-score is 2.14 (active).

For the sequence GCUAAACUUAAGUCCAUCATT against Supt7l, the z-score was -0.592 (inactive).

Take CCAGGUUCUCCGAAUCUCUTT against Cpa1: the z-score was -0.854 (inactive).

GGGCCAAGUUCCGAAAGAATT against Dmbx1: the z-score is -0.443 (inactive).

On to GGUGUAUGUCACCCUGACCTT against Sag, for which the z-score was -0.617 (inactive).

As to GGACACAGAUAGAAAUACUTT against Glo1, the z-score was 2.73 (active).

As for GGUGAUUUCUAUCGAUUUUTT against Dhrs9, the z-score is 0.144 (inactive).

As to GGCUGCUCAAAAAGAACAUTT against Kif21b, the z-score is 0.645 (inactive).

For GGAUUGAAAGCUACUCGUGTT against Maf1, the z-score is 0.533 (inactive).

As for GCUAUUGUAGUGGUUACUGTT against Vmn2r57, the z-score is 2.21 (active).

As to GCCGAUGAUGAGAAACGACTT against Cd2, the z-score was -0.279 (inactive).

In the case of CGUAAGAUUGACUCUAGUATT against Prl6a1, the z-score was 0.326 (inactive).

Regarding GGCCAUACGCAAGCUCAAGTT against Rtl5, the z-score is -2.96 (active).

GGAUGAAGGAAUCCAUGCATT against Pcdhga6: the z-score was -0.133 (inactive).

For the sequence GGACUUUAAUCACAGACAATT against Fem1b, the z-score is -1.73 (inactive).

Turning to GGAGAGUCCAGUUUCCAUUTT against Rnf113a1, the z-score was 1.44 (inactive).

Take GGACUAGAAUAUCACAACGTT against Iqub: the z-score is 0.905 (inactive).

On to CGAGGUCAAUAUCAUUCCATT against Serpinb11, for which the z-score is 0.727 (inactive).

On to CCUCAAAUUAGUGCAGUUATT against Dnah8, for which the z-score was 0.661 (inactive).

Take GGAUUUUUGACUGUGAUUCTT against Pak1ip1: the z-score is -1.57 (inactive).

As to GGAUGGUCACGGAAGUUCUTT against Lmf2, the z-score was 2.36 (active).

With CGAAUUCAUACCAAGAAAGTT against Myo3a, the z-score was 0.477 (inactive).

Turning to GGGUAACAGUGGUGAACCUTT against Col1a1, the z-score was 2.08 (active).

On to GGAGCACUUGUGGAUCAAUTT against Efhd1, for which the z-score is 1.03 (inactive).

Take CCUUUGUCCGGUCCAUUCCTT against Hk1: the z-score was -0.654 (inactive).

On to CCCAGGUAGUAUACAAGGUTT against Pcdh1, for which the z-score is 2.42 (active).

GGCCUUAAAAUACCUUUGATT against Srpx: the z-score is 1.12 (inactive).

As to GGAUUUCACUUGAGAAUGATT against Grem1, the z-score was -0.905 (inactive).

Take GGACGUGAAUGUGUUUGACTT against Cyp26b1: the z-score was 0.795 (inactive).

GGUUGUUUGACCAACAGCUTT against Inpp5d: the z-score is -1.51 (inactive).

For the sequence GGAGAAAGCAAGGAUAAUCTT against Rgs20, the z-score is 0.562 (inactive).

For GGUCAAGCAAGUGUUGGUUTT against Gart, the z-score is -0.0147 (inactive).

For the sequence GCCCAGAGUUACGAGUAUGTT against Aacs, the z-score was 2.23 (active).

For the sequence “GGCUAAAACAGGAAAUCUGTT against Mip”, the z-score was -0.398 (inactive).

Consider GGGUUUUGAAAGAGGAAAATT against Osbpl8, for which the z-score is 1.52 (inactive).

In the case of GCCCGAAUACAGGAAGAUCTT against Hspg2, the z-score is 1.42 (inactive).

In the case of GCAUGUAUAACAGACCCAUTT against Tex47, the z-score was 0.928 (inactive).

As to CGACUGGAAAAAGAUUGGGTT against Ttf1, the z-score was -0.219 (inactive).

For GGUGCUCAAAGAAUGCAUUTT against Prkar1b, the z-score is 0.367 (inactive).

For GGAAGGUAUCUGAGGUCCGTT against 2810408A11Rik, the z-score is -0.106 (inactive).

As for CCCUAUUUGUCAACGAUUATT against Lrrc24, the z-score is -0.662 (inactive).

As to GGCAAGUGCCCAAGUUUGUTT against Ifi35, the z-score is 1.08 (inactive).

CCUCUACAAUGUAACCAACTT against Kir3dl2: the z-score is -0.183 (inactive).

Regarding GGAGUGUUUUGCAGUUUUATT against Dcstamp, the z-score is 4.39 (active).

Turning to GCAGAGGGUUUUCCAAGCGTT against Ddx4, the z-score was -0.631 (inactive).

GGACCUGCCAAAAGUUGUGTT against Uqcrc1: the z-score was -1.16 (inactive).

As to GGAAAUGCCAUCGUCAUUUTT against Gpr1, the z-score is 2.66 (active).

In the case of GGAGAAAGUCAUCUUUGAUTT against Cdk5rap2, the z-score was -0.41 (inactive).

Consider CCUACUUCCGAGGUUUCUUTT against Ifnz, for which the z-score is -0.493 (inactive).

For the sequence GGGCAGUAAGGACAGUUUUTT against Oaz1, the z-score was 0.406 (inactive).

Consider GGCACUCCUCUUUGUUUUCTT against Olfr414, for which the z-score was -1.82 (inactive).

Turning to GGACAGCAAGACAGAAAACTT against Csf2rb2, the z-score is -0.26 (inactive).

As for GGUGUUUGGGAAAGGUCUGTT against Trpm1, the z-score was -1.33 (inactive).

Consider GGGUGUUUUUAAGUGUCCCTT against Zfp574, for which the z-score is 0.475 (inactive).

On to GGAACUGACUGCCUAUUCCTT against Gnb3, for which the z-score was 1.08 (inactive).

For CGGAUGCGACAAAAAUCACTT against Il4, the z-score is 1.77 (inactive).

On to GCGGUUAUAAUGGGACCAUTT against Kif15, for which the z-score is 3.21 (active).

Consider GGAAAGAUGUGGUCCAGCUTT against Sirt3, for which the z-score was 0.373 (inactive).

For the sequence GUUGGUUUGUUGACCUCUUTT against Arap2, the z-score is 0.1 (inactive).

Consider GCAUGGCUAUUUAACAUUCTT against Rpl7l1, for which the z-score is 0.171 (inactive).

With GGUGACUUGUAAAGAUUUUTT against Dstn, the z-score is 0.234 (inactive).

Regarding GCUAAAACCCGUUACUUCCTT against Gsta4, the z-score is 0.669 (inactive).

With CCUAUAACUCCAAGGAUACTT against Lexm, the z-score is 0.628 (inactive).

Consider GCUCGAACAUAGCAGCAAGTT against BC061195, for which the z-score is -2.11 (active).

For the sequence GCUAUCCCUUUAUGUAACATT against Prl7b1, the z-score is -0.224 (inactive).

GAGGAAGACACUUUUCCUGTT against Atp23: the z-score was 0.765 (inactive).

With GGGAUUUUGAGUUUGAUGCTT against Zc3h10, the z-score was -1.03 (inactive).

As to GGACUCUUUUGGACCUAAGTT against Hilpda, the z-score is -1.24 (inactive).

In the case of GGAAAAACGUGGUGAACUATT against Zeb2, the z-score was 0.7 (inactive).

Turning to GCCUAAGGGAGACUCUUUGTT against Ano7, the z-score was -2.02 (active).

Turning to GGUUUUAAGUUCUAGGGAATT against Olfr1288, the z-score was -0.599 (inactive).

As to GCUUAUAAAAGACUUACUGTT against Sec24b, the z-score was 0.414 (inactive).

Consider GGGUCAAUCAGAAGCUAGGTT against Creb3l4, for which the z-score is -0.573 (inactive).
